Test systems include NCI-H23 lung; NCI-H226 lung; NCI-H322M lung; HOP-62 NSCLC; NCI-H460 lung; HOP-92 NSCLC; NCI-H522 lung; A549/ATCC NSCLC; 786-0 renal; COLO 205 colon; DU-145 prostate; K-562 leukemia; MALME-3M melanoma; MDA-MB-231 breast; RXF 393 renal; SF-268 CNS; SF-295 CNS; SF-539 CNS; UACC-257 melanoma; M14 melanoma.
Holding throughout (assay): NCI-60 one-dose screen, 48 h (100 = growth as untreated, 0 = no growth, -100 = all killed)
What all share (conditions): 10 µM unless noted

Each structure is given as a SMILES string. Compounds without any hit were thinned out: in the full panel of roughly 83,000, 20% have a hit.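 How to read the values: 0–100, growth inhibition (40 = 60% inhibited); 0, no net growth; -100 to 0, cell death (-40 = 40% of starting cells died; -100 = all dead).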 Values without a mark were called inactive. Calls of active or inactive are those of the source. The calls were made as follows: active = growth percent below 10; inactive = the rest.

As to `COc1cc(Nc2c(C#N)cnc3cc(OCCCN4CCN(C)CC4)c(OC)cc23)c(Cl)cc1Cl`, the growth was 61.5% with NCI-H23 lung; 78.4% in the experiment on NCI-H226 lung; 13.3% in the experiment with NCI-H322M lung; 61.3% in the experiment with HOP-62 NSCLC; 38.6% in the experiment on NCI-H460 lung; 98% with HOP-92 NSCLC. The growth in the experiment on NCI-H522 lung is 14.5%; in the experiment on A549/ATCC NSCLC, 36.1%; in the experiment with 786-0 renal, 67.7%; in the experiment on COLO 205 colon, 6.9% (active); in the experiment with DU-145 prostate, 46%; in the experiment with K-562 leukemia it was 22.7%. For the same compound, the growth in the experiment on MALME-3M melanoma was 1.06% (active); with MDA-MB-231 breast, 62.3%; in the experiment on RXF 393 renal it was 59%; in the experiment on SF-268 CNS, 70.5%; in the experiment with SF-295 CNS it was 83.7%; in the experiment with SF-539 CNS, 94.4%. Further, the growth in the experiment with UACC-257 melanoma is -8.01% (active); in the experiment with M14 melanoma it was 13%.

With `C[C@@H](Nc1cc(F)cc(F)c1)c1cc(C(=O)N(C)C)cc2c(=O)cc(N3CCOCC3)oc12`, the growth in the experiment on NCI-H23 lung is 76.6%; with NCI-H226 lung, 83.7%; with NCI-H322M lung, 31.5%; with HOP-62 NSCLC, 59.3%; in the experiment with NCI-H460 lung, 43.1%; in the experiment with HOP-92 NSCLC it was 27.3%. In addition, the growth in the experiment on NCI-H522 lung was 59.7%; with A549/ATCC NSCLC it was 34.9%; in the experiment on 786-0 renal, 12.7%; with COLO 205 colon it was 46.6%; in the experiment with DU-145 prostate, 68.2%; in the experiment with K-562 leukemia, 87.6%. In addition, the growth with MALME-3M melanoma was 68.9%; in the experiment with MDA-MB-231 breast, 82.4%; in the experiment on RXF 393 renal, -16.4% (active); in the experiment on SF-268 CNS it was 56.8%; with SF-295 CNS it was 14.8%; in the experiment with SF-539 CNS, 24.1%. Besides, the values for the growth with UACC-257 melanoma and in the experiment with M14 melanoma were 35.2% and 69.2%, respectively.

With `CCn1cc(-c2ccnc3[nH]c(-c4cccc(CN(C)C)c4)cc23)c(-c2ccc(NC(=O)N(C)C)cc2)n1`, the growth in the experiment with NCI-H23 lung is 17.6%; in the experiment on NCI-H226 lung it was 32.3%; in the experiment with NCI-H322M lung it was 38.7%; in the experiment with HOP-62 NSCLC it was 15%; in the experiment with NCI-H460 lung it was 9.19% (active); in the experiment on HOP-92 NSCLC it was -13.3% (active). For the same compound, the growth is 6.18% (active) in the experiment on NCI-H522 lung; 14.9% with A549/ATCC NSCLC; 35.1% in the experiment on 786-0 renal; -26.9% (active) in the experiment with COLO 205 colon; 40.2% with DU-145 prostate; 1.59% (active) with K-562 leukemia. Besides, the growth in the experiment with MALME-3M melanoma is 46.9%; in the experiment with MDA-MB-231 breast it was 14%; in the experiment with RXF 393 renal, -24.8% (active); in the experiment on SF-268 CNS it was 33.5%; in the experiment with SF-295 CNS, 16.1%; with SF-539 CNS it was 5.58% (active). The results for the growth in the experiment on UACC-257 melanoma and in the experiment on M14 melanoma were 40.8% and 21.4%, respectively.

Regarding `COc1cccc(NC(=O)Nc2ccc(Nc3ncnc4sc5c(c34)CCN(C(=O)CCl)C5)cc2)c1`, the growth is 96.7% in the experiment with NCI-H23 lung; 88.9% in the experiment with NCI-H226 lung; 96.8% in the experiment with NCI-H322M lung; 88.7% with HOP-62 NSCLC; 98.1% with NCI-H460 lung; 97.1% in the experiment with HOP-92 NSCLC. The growth was 71.6% with NCI-H522 lung; 91% with A549/ATCC NSCLC; 103% with 786-0 renal; 104% in the experiment on COLO 205 colon; 118% in the experiment with DU-145 prostate; 91.3% with K-562 leukemia. Besides, the growth with MALME-3M melanoma is 116%; in the experiment on MDA-MB-231 breast it was 92.7%; in the experiment with RXF 393 renal, 99.1%; with SF-268 CNS, 91.3%; in the experiment on SF-295 CNS, 98.1%; with SF-539 CNS it was 106%. Moreover, the growth with UACC-257 melanoma is 93.4%; in the experiment with M14 melanoma, 101%.

For the compound `CNC(=O)c1ccccc1Nc1nc(Nc2ccc3c(c2OC)CCC[C@H](N2CCN(CCO)CC2)C3)ncc1Cl`, the growth in the experiment with NCI-H23 lung is 16.3%; with NCI-H226 lung it was 28.6%; with NCI-H322M lung, 5.21% (active); in the experiment with HOP-62 NSCLC, -48.7% (active); in the experiment with NCI-H460 lung it was 0.445% (active); in the experiment with HOP-92 NSCLC it was -30.7% (active). Further, the growth in the experiment with NCI-H522 lung is -47.9% (active); with A549/ATCC NSCLC it was -31.7% (active); in the experiment on 786-0 renal, -66.1% (active); in the experiment on COLO 205 colon, -64.7% (active); with DU-145 prostate it was 18.7%; in the experiment with K-562 leukemia it was -43.9% (active). In addition, the growth with MALME-3M melanoma is -52.1% (active); in the experiment on MDA-MB-231 breast it was -19.4% (active); in the experiment with RXF 393 renal, -23.3% (active); in the experiment with SF-268 CNS, 17.3%; with SF-295 CNS it was -63.7% (active); in the experiment on SF-539 CNS it was -41.7% (active). Further, the growth is -75.8% (active) in the experiment on UACC-257 melanoma and -69% (active) in the experiment with M14 melanoma.

`CNS(=O)(=O)Nc1nccc(Cc2c(C)c3ccc(Oc4ncccn4)cc3oc2=O)c1F`: the growth in the experiment on NCI-H23 lung was 24.1%; in the experiment with NCI-H226 lung, 58%; in the experiment on NCI-H322M lung, 33.3%; in the experiment on HOP-62 NSCLC, 42.8%; in the experiment with NCI-H460 lung, 61.3%; in the experiment with HOP-92 NSCLC, -4.71% (active). Moreover, the growth with NCI-H522 lung is 52%; in the experiment with A549/ATCC NSCLC, 38.3%; with 786-0 renal, 68%; with COLO 205 colon, 8.97% (active); in the experiment with DU-145 prostate, 61.3%; with K-562 leukemia, 26.2%. Moreover, the growth in the experiment on MALME-3M melanoma was 4.1% (active); with MDA-MB-231 breast it was 41%; with RXF 393 renal, 44.9%; in the experiment on SF-268 CNS, 78%; in the experiment on SF-295 CNS, 70.6%; with SF-539 CNS it was 68%. The values for the growth in the experiment on UACC-257 melanoma and in the experiment with M14 melanoma were -5.41% (active) and 13.3%, respectively.

For `CCOC(=O)c1sc(NC(=O)COc2ccc(/C=C3\Cc4ccc(Cl)cc4C3=O)cc2)nc1C`, the growth in the experiment with NCI-H23 lung was 97.1%; in the experiment with NCI-H226 lung, 97.1%; in the experiment with NCI-H322M lung, 103%; in the experiment on HOP-62 NSCLC, 109%; in the experiment with NCI-H460 lung, 95%; with HOP-92 NSCLC it was 92.5%. Besides, the growth is 97.2% in the experiment with NCI-H522 lung; 104% in the experiment with A549/ATCC NSCLC; 110% in the experiment with 786-0 renal; 118% with COLO 205 colon; 117% with DU-145 prostate; 102% in the experiment with K-562 leukemia. In addition, the growth in the experiment on MALME-3M melanoma was 110%; with MDA-MB-231 breast it was 90.6%; in the experiment on RXF 393 renal, 116%; with SF-268 CNS it was 114%; in the experiment on SF-295 CNS it was 127%; with SF-539 CNS, 86.9%. Moreover, the growth in the experiment on UACC-257 melanoma was 112%; in the experiment on M14 melanoma it was 107%.

(Values after PubChem BioAssay (NCI).)
